Experimental data reported in ChEMBL document CHEMBL2218924, “A broad activity screen in support of a chemogenomic map for kinase signalling research and drug discovery” (Biochem J, 2013).

Assays:
[1] = target: T1, Serine/threonine-protein kinase TBK1 (Homo sapiens) (UniProt Q9UHD2); conditions: at 10 µM
T1 sequence (whole entry): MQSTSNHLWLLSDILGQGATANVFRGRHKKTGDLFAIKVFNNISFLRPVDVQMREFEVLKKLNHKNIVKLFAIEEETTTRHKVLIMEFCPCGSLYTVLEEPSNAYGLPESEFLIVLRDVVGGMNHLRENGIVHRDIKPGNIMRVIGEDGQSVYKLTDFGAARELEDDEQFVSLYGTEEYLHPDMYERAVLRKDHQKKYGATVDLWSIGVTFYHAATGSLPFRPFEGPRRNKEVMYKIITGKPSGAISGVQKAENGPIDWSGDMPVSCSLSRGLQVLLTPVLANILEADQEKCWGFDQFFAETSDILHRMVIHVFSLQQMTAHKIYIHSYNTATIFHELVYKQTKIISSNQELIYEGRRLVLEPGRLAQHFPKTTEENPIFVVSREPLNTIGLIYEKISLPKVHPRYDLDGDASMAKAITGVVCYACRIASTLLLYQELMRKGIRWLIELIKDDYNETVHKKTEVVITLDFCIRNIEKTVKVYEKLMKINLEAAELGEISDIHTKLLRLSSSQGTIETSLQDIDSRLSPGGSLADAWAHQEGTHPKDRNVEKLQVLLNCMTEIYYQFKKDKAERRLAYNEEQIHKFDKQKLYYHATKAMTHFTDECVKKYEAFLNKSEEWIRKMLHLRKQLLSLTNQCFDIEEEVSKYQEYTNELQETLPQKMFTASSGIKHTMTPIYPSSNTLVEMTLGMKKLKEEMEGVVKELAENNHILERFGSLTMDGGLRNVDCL

[2] = target: T2, TGF-beta receptor type-1 (Homo sapiens) (UniProt P36897); conditions: at 10 µM
T2 sequence (whole entry): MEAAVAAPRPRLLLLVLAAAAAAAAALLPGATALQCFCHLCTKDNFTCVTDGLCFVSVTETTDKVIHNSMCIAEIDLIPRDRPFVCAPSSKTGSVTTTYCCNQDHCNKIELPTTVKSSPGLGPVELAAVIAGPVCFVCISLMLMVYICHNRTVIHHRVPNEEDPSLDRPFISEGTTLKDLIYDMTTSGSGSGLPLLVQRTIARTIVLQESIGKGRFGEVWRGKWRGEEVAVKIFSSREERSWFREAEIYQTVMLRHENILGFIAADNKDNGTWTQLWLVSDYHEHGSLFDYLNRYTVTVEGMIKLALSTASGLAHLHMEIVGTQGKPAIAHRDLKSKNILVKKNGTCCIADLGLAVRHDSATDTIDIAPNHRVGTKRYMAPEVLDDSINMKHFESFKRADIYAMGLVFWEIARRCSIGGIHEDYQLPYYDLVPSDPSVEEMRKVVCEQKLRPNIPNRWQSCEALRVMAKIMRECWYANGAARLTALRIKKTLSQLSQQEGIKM

[3] = target: T3, Inhibitor of nuclear factor kappa-B kinase subunit alpha (Homo sapiens) (UniProt O15111); conditions: at 1 µM
T3 sequence (whole entry): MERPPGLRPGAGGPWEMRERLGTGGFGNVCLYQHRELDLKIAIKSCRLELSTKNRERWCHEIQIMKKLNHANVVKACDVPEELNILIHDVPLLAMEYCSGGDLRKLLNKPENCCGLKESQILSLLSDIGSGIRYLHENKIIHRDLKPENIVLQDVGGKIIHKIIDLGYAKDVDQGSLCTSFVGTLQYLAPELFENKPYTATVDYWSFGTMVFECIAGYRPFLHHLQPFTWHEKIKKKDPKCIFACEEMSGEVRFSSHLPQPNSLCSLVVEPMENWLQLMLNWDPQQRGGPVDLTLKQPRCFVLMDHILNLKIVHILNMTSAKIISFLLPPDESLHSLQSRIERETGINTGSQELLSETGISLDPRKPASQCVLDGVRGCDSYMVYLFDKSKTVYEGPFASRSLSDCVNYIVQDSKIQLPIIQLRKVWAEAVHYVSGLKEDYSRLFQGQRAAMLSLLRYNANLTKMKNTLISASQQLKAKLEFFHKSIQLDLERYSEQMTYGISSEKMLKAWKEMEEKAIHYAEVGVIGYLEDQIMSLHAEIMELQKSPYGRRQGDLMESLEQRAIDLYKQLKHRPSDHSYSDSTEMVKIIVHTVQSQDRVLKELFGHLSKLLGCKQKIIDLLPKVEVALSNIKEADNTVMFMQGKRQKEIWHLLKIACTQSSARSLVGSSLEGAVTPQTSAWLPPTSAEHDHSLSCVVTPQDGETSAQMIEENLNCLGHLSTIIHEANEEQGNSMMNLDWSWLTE

[4] = target: T3, Inhibitor of nuclear factor kappa-B kinase subunit alpha (Homo sapiens); conditions: at 10 µM
[5] = target: T4, Inhibitor of nuclear factor kappa-B kinase subunit beta (Homo sapiens) (UniProt O14920); conditions: at 1 µM
T4 sequence (whole entry): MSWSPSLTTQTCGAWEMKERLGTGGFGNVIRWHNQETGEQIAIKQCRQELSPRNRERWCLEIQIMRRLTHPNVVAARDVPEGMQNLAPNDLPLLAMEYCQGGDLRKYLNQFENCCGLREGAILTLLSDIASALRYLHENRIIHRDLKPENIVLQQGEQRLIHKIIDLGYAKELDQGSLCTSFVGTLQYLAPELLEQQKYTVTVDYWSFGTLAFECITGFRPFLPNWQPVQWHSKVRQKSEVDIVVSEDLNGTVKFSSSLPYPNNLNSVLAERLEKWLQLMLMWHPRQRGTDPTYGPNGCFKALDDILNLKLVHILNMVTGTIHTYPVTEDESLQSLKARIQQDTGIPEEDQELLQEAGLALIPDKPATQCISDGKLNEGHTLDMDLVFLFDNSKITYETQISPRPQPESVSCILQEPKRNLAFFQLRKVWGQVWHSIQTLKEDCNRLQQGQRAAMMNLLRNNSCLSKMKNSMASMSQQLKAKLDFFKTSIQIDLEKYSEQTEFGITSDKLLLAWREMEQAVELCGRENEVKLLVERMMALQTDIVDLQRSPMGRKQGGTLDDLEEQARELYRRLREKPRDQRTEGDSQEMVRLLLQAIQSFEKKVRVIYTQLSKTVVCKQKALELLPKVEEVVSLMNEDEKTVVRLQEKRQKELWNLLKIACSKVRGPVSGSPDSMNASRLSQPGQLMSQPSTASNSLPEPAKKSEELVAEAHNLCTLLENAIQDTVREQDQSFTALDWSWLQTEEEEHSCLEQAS

[6] = target: Interleukin-1 receptor-associated kinase 1 (Homo sapiens) (UniProt P51617); conditions: at 10 µM
[7] = target: T5, Interleukin-1 receptor-associated kinase 4 (Homo sapiens) (UniProt Q9NWZ3); conditions: at 1 µM
T5 sequence (whole entry): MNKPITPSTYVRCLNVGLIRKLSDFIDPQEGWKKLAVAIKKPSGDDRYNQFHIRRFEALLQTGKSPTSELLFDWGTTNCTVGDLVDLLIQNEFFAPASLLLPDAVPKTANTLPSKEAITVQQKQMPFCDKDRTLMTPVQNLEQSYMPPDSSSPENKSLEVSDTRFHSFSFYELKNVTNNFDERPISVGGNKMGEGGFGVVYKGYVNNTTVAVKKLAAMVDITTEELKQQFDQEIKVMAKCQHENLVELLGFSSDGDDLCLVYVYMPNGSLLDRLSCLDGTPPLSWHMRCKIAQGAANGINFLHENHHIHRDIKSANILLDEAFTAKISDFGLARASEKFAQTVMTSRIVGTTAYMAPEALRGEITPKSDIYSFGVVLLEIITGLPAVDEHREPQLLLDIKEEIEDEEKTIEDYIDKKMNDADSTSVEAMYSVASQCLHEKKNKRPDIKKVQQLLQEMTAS

[8] = target: T5, Interleukin-1 receptor-associated kinase 4 (Homo sapiens); conditions: at 10 µM
[9] = target: Insulin receptor-related protein (Homo sapiens) (UniProt P14616); conditions: at 1 µM
[10] = target: Insulin receptor-related protein (Homo sapiens) (UniProt P14616); conditions: at 10 µM
[11] = target: T6, Tyrosine-protein kinase ITK/TSK (Homo sapiens) (UniProt Q08881); conditions: at 1 µM
T6 sequence (whole entry): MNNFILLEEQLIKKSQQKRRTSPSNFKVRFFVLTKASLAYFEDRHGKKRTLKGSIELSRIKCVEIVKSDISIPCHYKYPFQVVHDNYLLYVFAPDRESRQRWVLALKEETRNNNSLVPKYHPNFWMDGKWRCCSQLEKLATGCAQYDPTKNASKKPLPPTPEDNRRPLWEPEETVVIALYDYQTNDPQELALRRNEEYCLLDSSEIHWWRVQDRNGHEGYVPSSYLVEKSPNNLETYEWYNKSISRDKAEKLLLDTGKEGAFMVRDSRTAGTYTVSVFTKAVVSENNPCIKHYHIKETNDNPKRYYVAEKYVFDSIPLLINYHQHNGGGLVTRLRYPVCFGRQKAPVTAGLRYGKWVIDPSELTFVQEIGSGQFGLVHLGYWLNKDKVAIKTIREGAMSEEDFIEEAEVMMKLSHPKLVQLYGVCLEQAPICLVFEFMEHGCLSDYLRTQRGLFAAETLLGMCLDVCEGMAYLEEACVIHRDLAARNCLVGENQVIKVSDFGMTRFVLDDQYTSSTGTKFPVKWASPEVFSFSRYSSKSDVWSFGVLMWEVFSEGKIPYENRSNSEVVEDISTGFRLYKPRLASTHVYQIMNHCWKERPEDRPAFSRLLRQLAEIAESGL

[12] = target: T2, TGF-beta receptor type-1 (Homo sapiens); conditions: at 1 µM
[13] = target: Insulin-like growth factor 1 receptor (Homo sapiens) (UniProt P08069); conditions: at 1 µM
[14] = target: Insulin-like growth factor 1 receptor (Homo sapiens) (UniProt P08069); conditions: at 10 µM
[15] = target: T4, Inhibitor of nuclear factor kappa-B kinase subunit beta (Homo sapiens); conditions: at 10 µM
[16] = target: Interleukin-1 receptor-associated kinase 1 (Homo sapiens) (UniProt P51617); conditions: at 1 µM
[17] = target: Insulin receptor (Homo sapiens) (UniProt P06213); conditions: at 1 µM
[18] = target: Insulin receptor (Homo sapiens) (UniProt P06213); conditions: at 10 µM
[19] = target: Insulin receptor (Homo sapiens) (UniProt P06213); conditions: at 1 µM; remark: listed apart in the source
[20] = target: Insulin receptor (Homo sapiens) (UniProt P06213); conditions: at 10 µM; remark: listed apart in the source

Insulin receptor (Homo sapiens), sequence (P06213 28-758 limits assumed): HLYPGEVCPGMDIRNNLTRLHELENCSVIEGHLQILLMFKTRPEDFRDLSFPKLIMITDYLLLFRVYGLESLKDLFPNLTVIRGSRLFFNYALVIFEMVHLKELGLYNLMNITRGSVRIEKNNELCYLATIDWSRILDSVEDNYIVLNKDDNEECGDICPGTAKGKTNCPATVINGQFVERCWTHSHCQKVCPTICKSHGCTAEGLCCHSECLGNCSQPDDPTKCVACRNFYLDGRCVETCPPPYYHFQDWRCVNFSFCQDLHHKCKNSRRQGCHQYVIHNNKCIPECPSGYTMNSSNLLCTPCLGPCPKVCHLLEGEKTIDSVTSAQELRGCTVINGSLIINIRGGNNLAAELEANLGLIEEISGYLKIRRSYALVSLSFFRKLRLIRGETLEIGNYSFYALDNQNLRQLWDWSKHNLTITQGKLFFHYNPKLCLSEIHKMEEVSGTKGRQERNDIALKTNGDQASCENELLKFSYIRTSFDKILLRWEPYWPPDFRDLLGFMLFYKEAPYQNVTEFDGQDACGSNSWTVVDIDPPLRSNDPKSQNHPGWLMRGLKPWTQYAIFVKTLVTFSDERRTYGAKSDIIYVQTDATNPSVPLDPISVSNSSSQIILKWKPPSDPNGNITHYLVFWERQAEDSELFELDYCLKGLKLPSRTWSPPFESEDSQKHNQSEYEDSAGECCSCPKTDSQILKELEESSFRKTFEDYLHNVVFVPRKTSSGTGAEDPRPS
Insulin receptor (Homo sapiens), sequence (P06213 763-1382 limits assumed): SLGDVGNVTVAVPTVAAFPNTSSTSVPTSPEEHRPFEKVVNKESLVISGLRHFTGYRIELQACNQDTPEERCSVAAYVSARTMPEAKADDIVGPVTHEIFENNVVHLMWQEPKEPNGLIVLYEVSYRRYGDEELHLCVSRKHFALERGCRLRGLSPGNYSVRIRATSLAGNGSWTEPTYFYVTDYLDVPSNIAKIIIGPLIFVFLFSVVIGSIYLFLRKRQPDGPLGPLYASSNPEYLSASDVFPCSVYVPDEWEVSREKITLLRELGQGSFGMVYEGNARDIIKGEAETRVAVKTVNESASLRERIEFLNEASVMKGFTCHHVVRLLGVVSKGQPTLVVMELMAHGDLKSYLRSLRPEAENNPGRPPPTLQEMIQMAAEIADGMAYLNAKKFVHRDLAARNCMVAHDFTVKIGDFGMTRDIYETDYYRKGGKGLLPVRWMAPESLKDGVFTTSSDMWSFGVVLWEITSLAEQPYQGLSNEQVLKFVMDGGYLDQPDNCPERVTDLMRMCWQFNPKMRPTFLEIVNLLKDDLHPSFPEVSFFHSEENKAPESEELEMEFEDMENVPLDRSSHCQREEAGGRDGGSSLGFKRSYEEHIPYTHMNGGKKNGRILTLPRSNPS
Interleukin-1 receptor-associated kinase 1 (Homo sapiens), sequence (P51617 whole entry, looked up): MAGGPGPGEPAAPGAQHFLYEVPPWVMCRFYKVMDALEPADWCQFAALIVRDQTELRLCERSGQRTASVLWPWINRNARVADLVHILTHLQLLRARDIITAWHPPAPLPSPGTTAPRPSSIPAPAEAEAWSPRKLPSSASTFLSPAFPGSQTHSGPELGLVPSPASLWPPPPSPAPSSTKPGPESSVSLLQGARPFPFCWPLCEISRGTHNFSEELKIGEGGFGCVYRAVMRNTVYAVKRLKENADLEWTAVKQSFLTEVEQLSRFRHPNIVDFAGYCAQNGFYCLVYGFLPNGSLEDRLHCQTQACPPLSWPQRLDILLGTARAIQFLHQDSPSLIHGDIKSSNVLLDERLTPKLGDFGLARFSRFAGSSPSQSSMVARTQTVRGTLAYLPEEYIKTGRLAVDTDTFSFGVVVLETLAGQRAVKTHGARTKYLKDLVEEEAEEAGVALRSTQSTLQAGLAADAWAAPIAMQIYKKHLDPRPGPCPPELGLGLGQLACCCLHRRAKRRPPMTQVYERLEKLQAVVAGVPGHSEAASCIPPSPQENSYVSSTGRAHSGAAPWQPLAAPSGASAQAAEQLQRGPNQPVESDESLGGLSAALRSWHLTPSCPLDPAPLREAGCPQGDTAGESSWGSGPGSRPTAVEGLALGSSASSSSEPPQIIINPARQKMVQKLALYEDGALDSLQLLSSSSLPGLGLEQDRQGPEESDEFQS
Insulin-like growth factor 1 receptor (Homo sapiens), sequence (P08069 31-736 limits assumed): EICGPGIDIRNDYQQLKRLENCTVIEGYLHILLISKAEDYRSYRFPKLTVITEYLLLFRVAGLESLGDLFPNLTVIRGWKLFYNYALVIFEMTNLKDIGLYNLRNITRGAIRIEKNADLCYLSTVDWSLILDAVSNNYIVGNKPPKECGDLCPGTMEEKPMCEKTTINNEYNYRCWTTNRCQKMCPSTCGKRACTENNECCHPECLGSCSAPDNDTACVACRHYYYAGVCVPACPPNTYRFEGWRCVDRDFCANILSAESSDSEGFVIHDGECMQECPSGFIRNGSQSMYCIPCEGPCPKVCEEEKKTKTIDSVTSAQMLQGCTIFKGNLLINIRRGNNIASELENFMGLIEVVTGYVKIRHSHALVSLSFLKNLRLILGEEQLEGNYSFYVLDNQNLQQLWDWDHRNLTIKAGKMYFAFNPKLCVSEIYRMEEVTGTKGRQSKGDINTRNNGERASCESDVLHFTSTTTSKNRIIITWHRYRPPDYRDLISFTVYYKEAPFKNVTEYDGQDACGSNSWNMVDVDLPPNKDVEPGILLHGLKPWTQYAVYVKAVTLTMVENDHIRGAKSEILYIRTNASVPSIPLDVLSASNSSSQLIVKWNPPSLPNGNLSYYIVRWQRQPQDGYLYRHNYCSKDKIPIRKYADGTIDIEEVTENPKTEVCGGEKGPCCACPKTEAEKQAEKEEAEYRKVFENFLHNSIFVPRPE
Insulin-like growth factor 1 receptor (Homo sapiens), sequence (P08069 741-1367 limits assumed): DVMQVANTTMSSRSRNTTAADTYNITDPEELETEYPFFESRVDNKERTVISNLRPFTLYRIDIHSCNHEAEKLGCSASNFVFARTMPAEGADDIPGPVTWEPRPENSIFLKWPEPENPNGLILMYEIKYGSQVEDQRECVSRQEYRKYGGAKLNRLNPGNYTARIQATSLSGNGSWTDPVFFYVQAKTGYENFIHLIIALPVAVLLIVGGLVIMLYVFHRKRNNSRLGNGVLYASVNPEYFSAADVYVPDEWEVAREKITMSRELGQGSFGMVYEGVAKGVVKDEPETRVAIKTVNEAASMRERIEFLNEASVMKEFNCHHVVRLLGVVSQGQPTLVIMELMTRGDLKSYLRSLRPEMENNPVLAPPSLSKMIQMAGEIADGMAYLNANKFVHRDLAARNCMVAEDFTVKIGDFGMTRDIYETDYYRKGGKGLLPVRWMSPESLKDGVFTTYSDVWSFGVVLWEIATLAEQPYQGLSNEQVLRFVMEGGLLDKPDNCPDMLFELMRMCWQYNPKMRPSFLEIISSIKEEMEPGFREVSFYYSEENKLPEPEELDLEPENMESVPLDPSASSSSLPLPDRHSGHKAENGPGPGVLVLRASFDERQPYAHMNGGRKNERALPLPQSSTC
Insulin receptor-related protein (Homo sapiens), sequence (P14616 27-742 limits assumed): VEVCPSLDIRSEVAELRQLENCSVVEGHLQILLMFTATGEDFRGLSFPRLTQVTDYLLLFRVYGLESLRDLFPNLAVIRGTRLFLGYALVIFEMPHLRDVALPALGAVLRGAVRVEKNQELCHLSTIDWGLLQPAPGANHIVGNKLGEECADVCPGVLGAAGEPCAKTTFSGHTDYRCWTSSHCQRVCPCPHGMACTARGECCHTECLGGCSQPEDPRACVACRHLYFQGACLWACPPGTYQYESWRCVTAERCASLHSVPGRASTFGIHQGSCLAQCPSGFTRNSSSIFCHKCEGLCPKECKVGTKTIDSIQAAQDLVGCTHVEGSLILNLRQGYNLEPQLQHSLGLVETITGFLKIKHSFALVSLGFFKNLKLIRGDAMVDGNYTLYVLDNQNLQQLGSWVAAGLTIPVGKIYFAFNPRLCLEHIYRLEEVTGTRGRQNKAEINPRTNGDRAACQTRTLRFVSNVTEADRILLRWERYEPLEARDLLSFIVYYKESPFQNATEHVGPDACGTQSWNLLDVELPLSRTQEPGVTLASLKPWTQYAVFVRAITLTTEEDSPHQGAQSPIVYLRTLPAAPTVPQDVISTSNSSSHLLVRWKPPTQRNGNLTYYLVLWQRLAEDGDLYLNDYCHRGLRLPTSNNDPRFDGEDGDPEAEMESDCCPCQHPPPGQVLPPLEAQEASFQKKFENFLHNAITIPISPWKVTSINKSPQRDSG
Insulin receptor-related protein (Homo sapiens), sequence (P14616 747-1297 limits assumed): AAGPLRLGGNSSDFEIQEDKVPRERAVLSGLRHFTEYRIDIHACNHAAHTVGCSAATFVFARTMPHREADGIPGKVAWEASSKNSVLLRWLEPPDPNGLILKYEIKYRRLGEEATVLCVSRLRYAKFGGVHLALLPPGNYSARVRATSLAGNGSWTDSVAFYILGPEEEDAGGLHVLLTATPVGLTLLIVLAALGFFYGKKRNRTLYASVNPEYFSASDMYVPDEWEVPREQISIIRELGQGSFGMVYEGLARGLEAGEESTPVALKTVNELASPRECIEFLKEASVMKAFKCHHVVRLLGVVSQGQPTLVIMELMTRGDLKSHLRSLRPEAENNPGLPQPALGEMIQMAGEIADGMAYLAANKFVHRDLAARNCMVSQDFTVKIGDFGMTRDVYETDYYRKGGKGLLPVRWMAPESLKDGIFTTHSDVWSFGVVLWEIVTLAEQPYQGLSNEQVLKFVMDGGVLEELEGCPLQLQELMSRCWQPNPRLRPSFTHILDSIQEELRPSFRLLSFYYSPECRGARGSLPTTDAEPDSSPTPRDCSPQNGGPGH

## c1ccc(-c2cnc(Nc3ccc(OCCN4CCCC4)cc3)s2)cc1
[1]
  residual activity: 23%
[2]
  residual activity: 74%
[3]
  residual activity: 77%
[4]
  residual activity: 66%
[5]
  residual activity: 116%
[6]
  residual activity: 42%
[7]
  residual activity: 124%
[8]
  residual activity: 80%
[9]
  residual activity: 135%
[10]
  residual activity: 65%
[11]
  residual activity: 81%

## Nc1ncnc2c1cnn2-c1ccccc1
[12]
  residual activity: 92%
[13]
  residual activity: 88%
[14]
  residual activity: 76%
[4]
  residual activity: 85%
[5]
  residual activity: 97%
[15]
  residual activity: 86%
[16]
  residual activity: 93%
[6]
  residual activity: 84%
[8]
  residual activity: 84%
[9]
  residual activity: 135%
[10]
  residual activity: 93%
[11]
  residual activity: 102%

## NC(=O)c1cccc(-c2cc(Nc3ccc(OC(F)(F)F)cc3)ncn2)c1
[1]
  residual activity: 79%
[3]
  residual activity: 128%
[4]
  residual activity: 149%
[16]
  residual activity: 95%
[6]
  residual activity: 93%
[9]
  residual activity: 139%
[10]
  residual activity: 98%

## CCN(CC)CCNC(=O)c1c(C)[nH]c(/C=C2\C(=O)Nc3ccc(Cl)cc32)c1C
[1]
  residual activity: 1%
[13]
  residual activity: 30%
[14]
  residual activity: 3%
[4]
  residual activity: 65%
[5]
  residual activity: 98%
[17]
  residual activity: 32%
[18]
  residual activity: 6%
[19]
  residual activity: 8%
[20]
  residual activity: 0%
[16]
  residual activity: 9%
[6]
  residual activity: 0%
[7]
  residual activity: 22%
[8]
  residual activity: 7%
[9]
  residual activity: 13%
[10]
  residual activity: 0%
[11]
  residual activity: 21%

## NCCNc1ncc(C(N)=O)c(Nc2cccc(C(F)(F)F)c2)n1
[1]
  residual activity: 54%
[3]
  residual activity: 104%
[4]
  residual activity: 66%
[17]
  residual activity: 115%
[18]
  residual activity: 77%
[19]
  residual activity: 74%
[20]
  residual activity: 34%
[8]
  residual activity: 51%
[9]
  residual activity: 142%
[10]
  residual activity: 55%

## COc1ccc(CNC(=O)Nc2ncc([N+](=O)[O-])s2)cc1
[1]
  residual activity: 59%
[3]
  residual activity: 111%
[4]
  residual activity: 113%
[5]
  residual activity: 109%
[15]
  residual activity: 108%
[6]
  residual activity: 103%
[7]
  residual activity: 72%
[8]
  residual activity: 78%

## O=C1NC(=O)c2c1c1c3ccccc3[nH]c1n1cncc21
[1]
  residual activity: 35%
[12]
  residual activity: 91%
[13]
  residual activity: 45%
[14]
  residual activity: 30%
[3]
  residual activity: 63%
[4]
  residual activity: 55%
[5]
  residual activity: 94%
[15]
  residual activity: 80%
[17]
  residual activity: 10%
[18]
  residual activity: 15%
[19]
  residual activity: 31%
[20]
  residual activity: 19%
[16]
  residual activity: 76%
[6]
  residual activity: 66%
[7]
  residual activity: 61%
[8]
  residual activity: 56%
[9]
  residual activity: 5%
[10]
  residual activity: 3%
[11]
  residual activity: 85%

## Fc1ccc(-c2nc3n(c2-c2ccncc2)CCS3)cc1
[1]
  residual activity: 89%
[9]
  residual activity: 128%
